Molecules are shown by their SMILES. Screen size: about 290,000 compounds; about 150 (0.052%) were called active. What follows is part of a selection rich in actives, with near analogues and random picks from the rest. Measured potencies and affinities stand elsewhere. A number with no mark means an inactive call.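 How the source made its calls: active means inhibition of at least 50% with at least 30 cells and total cytoplasm GFP at most 10,000,000; inconclusive means under 30 cells or total GFP of 10,000,000 plus; inactive means the rest.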

The target of the test is G-protein coupled receptor 35 (Homo sapiens) (UniProt Q9HC97). In words: GPR35 antagonists blocking zaprinast-driven arrestin recruitment, primary screen, imaging, U2OS, beta-arrestin-GFP, zaprinast agonist (AID 2058). Conditions: U2OS GPR35 beta-arrestin-GFP translocation imaging, zaprinast antagonism; at 10 µM; stronger effect = higher value. (In general: Arrestin recruitment assays detect the binding of arrestin to an activated receptor.)
Chain of G-protein coupled receptor 35 (Homo sapiens) (Q9HC97 whole entry, looked up): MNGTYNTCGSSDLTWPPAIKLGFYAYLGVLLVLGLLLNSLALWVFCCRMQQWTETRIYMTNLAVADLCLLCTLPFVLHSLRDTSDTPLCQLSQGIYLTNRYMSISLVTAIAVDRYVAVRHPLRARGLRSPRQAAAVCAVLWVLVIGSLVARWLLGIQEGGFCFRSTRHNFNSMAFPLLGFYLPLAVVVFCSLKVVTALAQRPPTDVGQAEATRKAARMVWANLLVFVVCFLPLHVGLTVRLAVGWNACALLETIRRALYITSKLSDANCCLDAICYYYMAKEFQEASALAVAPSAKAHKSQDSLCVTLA
As usually defined, the inhibition is the relative decrease from the control value, in per cent. On to `N#CC(C#N)=C1C=C2C=C(N3CCOCC3)CCC2CC1` (centres undefined), for which the inhibition was 1.7%. Take `COc1ccc([C@@H]2[C@H]3CN(C(C)=O)CC=C3C(C#N)=C(N)C2(C#N)C#N)c2ccccc12`: the inhibition is -18.9%. In the case of `O=C(O)c1ccc(-c2sc(Nc3ccccc3)n[n+]2-c2ccc(F)cc2)cc1` it was 0.5%. In the case of `Cc1ccc(C(=O)O)cc1NC(=O)C1=CSCCO1`, the inhibition was -0.5%. In the case of `COc1ccc(/C=C2\SC(=S)N(CCC(=O)Nc3cccc(C(=O)O)c3)C2=O)cc1` it was 2.8%. Regarding `CC(=O)c1cccc(NC(=O)/C(=C\c2ccco2)NC(=O)c2ccco2)c1`, the inhibition was -5.7%. In the case of `Cc1ccc2oc(C(=O)Nc3ccc(S(=O)(=O)Nc4ncccn4)cc3)c(C)c2c1` it was 18.7%; in that of `CC(C)(C)c1ccc(/C=C2\CCn3c2nc2cc(C(=O)O)ccc2c3=O)cc1`, 17.9%; in that of `COc1cc(/C=N/NC(=O)CC2(C)OCCCO2)ccc1OCc1ccc(Cl)cc1Cl`, 10.6%. In the case of `Cc1ccc(C(=O)N(CC(=O)NC2CCCC2)c2ccccc2C)s1` it was 4.4%. In the case of `FC(F)(F)c1cnc(-c2cnc3c(-c4ccc(Cl)cc4)cnn3c2)c(Cl)c1` it was 2.1%; in that of `O=C(/C=C/c1ccccc1)NC(NC(=S)Nc1ccc(Cl)cc1)C(Cl)(Cl)Cl` (centres undefined), -0.3%.

In the case of `O=S(=O)(NN1CCOCC1)c1cc(Cl)cc(Cl)c1O`, the inhibition was -8.3%. In the case of `CC(/C=C1\SC(=S)N(CCC(=O)Nc2ccc(O)cc2)C1=O)=C\c1ccccc1` it was 0.1%; in that of `COc1ccc(COc2ccccc2C(=O)Nc2ccccn2)cc1[N+](=O)[O-]`, 15.8%.

Turning to `CCN(CC)c1ccc(/C=C2\SC(=O)N(C(C)C)C2=O)o1`, the inhibition was 102% (active).

For `COC(=O)c1ccc(CSc2nc(C)nc3c2c(=O)n(C)c(=O)n3C)o1`, the inhibition is -16.8%. In the case of `O=C(CCN1C(=O)/C(=C/c2cccs2)SC1=S)Nc1ccc(C(=O)O)c(O)c1` it was -2.6%; in that of `CC(=O)Nc1sc(N/N=C/c2ccc(C)cc2)nc1-c1ccc(C)cc1`, -2.6%; in that of `O=C(Nc1ccc(Cl)c(S(=O)(=O)N2CCOCC2)c1)c1ccccc1-c1ccc(C(F)(F)F)cc1`, -5.3%. In the case of `COC(=O)c1ccc(Cn2nc(C)c(Br)c2C)cc1` it was 4%; in that of `O=C(Cc1cccc2ccccc12)Nc1cc(Cl)ccc1C(=O)O`, -3.5%; in that of `CC(NS(=O)(=O)OCC(Cl)(Cl)Cl)c1ccc(Br)cc1` (centres undefined), 2.8%.

For the compound `CC(C)N1C(=O)S/C(=C/c2ccc(Sc3nc4ccccc4[nH]3)o2)C1=O`, the inhibition was -6.1%. As to `CCOC(=O)c1cnn(CCOC(=O)C2CC2)c1NC(=O)C1CC1`, the inhibition was -5.8%. Regarding `Nc1ccc(S(=O)(=O)NC(Cc2ccccc2)C(=O)O)cc1` (centres undefined), the inhibition is -10.2%. In the case of `C=CCC(O)(CC=C)CNC(=O)C1CCC(=O)N(CCCc2ccccc2)C1` (centres undefined) it was 1.6%; in that of `CC(C)c1ccc(/C=C2\NC(=S)N(Cc3cccnc3)C2=O)cc1`, -2.8%; in that of `Cc1nc(N2CCC(C)CC2)c2c(C)c(C(=O)Nc3ccc(C)c(F)c3)sc2n1`, 24.7%.

With `C=CCN1C=CC(=CC=C(C#N)C#N)C=C1`, the inhibition is 29.6%. In the case of `Cc1ccc(Cn2ncc3c(N4CCN(Cc5ccc(Cl)cc5)CC4)ncnc32)cc1` it was 11.6%; in that of `COc1c(S(=O)(=O)Nc2cccnc2)ccc(Cl)c1Cl`, 0.5%. In the case of `O=C(Nc1cc([N+](=O)[O-])ccc1N1CCCC1)c1ccco1` it was -5%; in that of `O=C(/C=C/c1ccco1)Nc1ccccc1C(=O)Nc1cccc(C(=O)O)c1`, -11.1%; in that of `Oc1ccc(/C=N/Nc2nc(-c3cccnc3)nc3ccccc23)c(O)c1`, 8.3%. In the case of `NC1=NC(=O)C2(COC(c3cccnc3)OC2)S1` (centres undefined) it was -12.6%; in that of `Cc1cccc(N=Cc2cc(Br)cc(Cl)c2O)c1`, -33.9%.

For `Cc1noc(C)c1C(=O)OCC(=O)c1c(N)n(CC(C)C)c(=O)n(C)c1=O`, the inhibition was -3.5%. In the case of `COc1cc(/C=N/NC(=O)CC2(C)OCCCO2)ccc1OCc1ccccc1` it was -7.2%; in that of `N=c1c2c3c(sc2ncn1N)CCC3`, 4.1%; in that of `Cc1nc(N2CCC(C)CC2)c2c(C)c(C(=O)Nc3ccc(C(F)(F)F)cc3)sc2n1`, 25.3%.

On to `CCN1CC=C2C(C#N)=C(N)C(C#N)(C#N)[C@H](c3ccoc3)[C@H]2C1`, for which the inhibition is 67.4% (active).

Consider `CCOC(=O)C1=C(Cc2ccc(C)cc2)C(=O)c2ccccc2C1=O`, for which the inhibition is 5%. With `CN(C(=O)c1ccc2ccccc2c1)c1ccccn1`, the inhibition is 13.4%. In the case of `CCCn1c(=O)[nH]c(=O)c2c1nc(-c1ccc(C(F)(F)F)cc1)n2CCOC` it was 2.1%; in that of `O=C(Nc1ccc2c(c1)oc1ccccc12)C1CC1`, 1.2%; in that of `Brc1ccc(N=C/C=C/C=C/Nc2ccc(Br)cc2)cc1`, 40.6%. Turning to `CCN(CC)c1ccc(/C=C(\C#N)c2nc(-c3cccs3)c(NC(C)=O)s2)cc1`, the inhibition is 70.6% (active). In the case of `Fc1cccc(Cl)c1CSc1ccc(-c2cccnc2)nn1` it was 5.4%; in that of `COc1ccc2nc3oc(C(=O)N4CCN(c5cccc(C(F)(F)F)c5)CC4)cc3cc2c1`, 8.6%.

On to `CC(=O)N(Cc1cc2c(C)cc(C)cc2[nH]c1=O)C1CCCCC1`, for which the inhibition is 1.4%. Take `COc1ccc(OC)c(NC(=O)C2CCN(S(=O)(=O)c3cccs3)CC2)c1`: the inhibition is 4.3%.

As to `O=C(NC(c1ccccc1)c1ccccc1)c1ccc(CO)cc1`, the inhibition is 7%. In the case of `O=c1c(Cl)c(Cl)cnn1Cc1ccc(F)cc1` it was 49.1%. In the case of `CNC(=O)/C=C1\NC(C)(C)Cc2c1ccc1ccccc21` it was 7.2%; in that of `Cc1nc2c(C(=O)NCc3ccc4c(c3)OCO4)cnn2c(C)c1Cc1ccc(F)cc1Cl`, -16.4%; in that of `Cc1ccc(C2(COC(=O)C(C)C)CO2)c(OC(=O)C(C)C)c1` (centres undefined), 10.9%. In the case of `CCN1/C(=C/C=C/C=C/c2sc3ccccc3[n+]2CC)Sc2ccccc21` it was 58.9%.

For `Cc1cc(-c2nn(-c3ccccc3F)cc2CN(C)CC(O)CO)c(C)s1` (centres undefined), the inhibition was 103% (active).
